In PubChem BioAssay (NCI):
Compounds without any hit were thinned out: in the full panel of roughly 83,000, 20% have a hit.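 Values shown are percent growth following 48 h exposure of cells in 96-well plates to a single concentration of compound; below 10 was considered active.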 Active and inactive are the calls of the source.

Columns and labels:
Assay in all cases: NCI-60 one-dose screen, 48 h (100 = growth as untreated, 0 = no growth, -100 = all killed)
Details in all cases: 10 µM unless noted
[1] = system: HCT-15 colon
[2] = system: HT29 colon
[3] = system: SNB-75 CNS
[4] = system: SNB-19 CNS
[5] = system: U251 CNS
[6] = system: PC-3 prostate
[7] = system: SK-MEL-5 melanoma
[8] = system: UACC-62 melanoma
[9] = system: LOX IMVI melanoma
[10] = system: SK-MEL-28 melanoma

Measured: growth

CCCCCC(/C=N\NC(=S)N/N=C/C(=C/c1ccccc1)CCCCC)=C\c1ccccc1
inactive: [1] 45.4% | [2] 105% | [3] 102% | [4] 56.8% | [5] 55.3% | [6] 46.1% | [7] 68.2% | [8] 56.8% | [9] 60.8% | [10] 93.7%

COc1c(B(O)O)cccc1-c1cc(C)c2c(ccc3[nH]ncc32)n1
active: [3] -29.9%
inactive: [1] 95.2% | [2] 88.2% | [4] 91.1% | [5] 87.8% | [6] 84.3% | [7] 88.9% | [8] 98.8% | [9] 56.9% | [10] 116%

O=C(c1ccncc1)N1N=C(c2ccc(Cl)cc2)C[C@H]1c1cn(-c2ccccc2)nc1-c1ccccc1
inactive: [1] 82.4% | [2] 104% | [3] 72.7% | [4] 88.6% | [5] 61.1% | [6] 79.5% | [7] 90.7% | [8] 91.7% | [9] 79.9% | [10] 96%

COc1cccc(CNc2ccc3ncnc(Nc4ccc(F)c(Cl)c4)c3c2)c1
inactive: [1] 53.2% | [2] 88.3% | [3] 79.3% | [4] 69% | [5] 71.4% | [6] 52.7% | [7] 89.5% | [8] 81.1% | [9] 69.8% | [10] 107%

Cc1ccc(-c2nc(N3CCCNCC3)c3oc(-c4ccccc4)nc3n2)cc1
active: [1] -85.1% | [2] -82.8% | [3] -67.3% | [4] 8.75% | [5] -85.9% | [6] -88.7% | [7] -93.4% | [8] -91.8% | [9] -91.6% | [10] -93.4%

O=C(Nc1cccc2ccccc12)NC1CC1
inactive: [1] 112% | [2] 114% | [3] 83.6% | [4] 107% | [5] 101% | [6] 97.4% | [7] 103% | [8] 99.8% | [9] 101% | [10] 105%

Cc1cc(=O)n(C(=O)Nc2ccccc2Cl)c2cc(O)ccc12
inactive: [1] 107% | [2] 108% | [3] 93.7% | [4] 97% | [5] 98.6% | [6] 93.6% | [7] 101% | [8] 101% | [9] 99.1% | [10] 107%

C=CCc1c(O)c(C(=O)/C=C/c2ccccc2)c(OC)c2ccoc12
inactive: [1] 39.6% | [2] 27.9% | [3] 72.9% | [4] 46.6% | [5] 26.8% | [6] 33.9% | [7] 33.3% | [8] 41.3% | [9] 35.2% | [10] 64.6%

C1CCC([PH+](C2CCCCC2)C2CCCCC2[PH+](C2CCCCC2)C2CCCCC2)CC1.[Au].[CH-]1CCCCC1C1CCCC[N-]1 (stereo not given)
active: [1] -26.2% | [2] 2.8% | [3] -31.8% | [4] -96.6% | [5] -84.3% | [6] -16.7% | [7] -98% | [8] -79.7% | [9] -96.5% | [10] -83.2%

C=CCn1c(C)nc2ccc(Nc3nc(Nc4ccc5nc(C)n(CC=C)c5c4)c4ccccc4n3)cc21
inactive: [4] 30.6%
active: [1] -51.7% | [2] -96.7% | [3] -95.2% | [5] -94.2% | [6] -47.8% | [7] -94.2% | [8] -87% | [9] -88.6% | [10] -96%

COc1ccc(C(=O)c2cc3c(N)c(C(=O)Nc4ccc(C)cc4)sc3nc2C)cc1
active: [2] 9.18% | [3] -2.41% | [7] 6.93%
inactive: [1] 11.5% | [4] 28.9% | [5] 19.2% | [6] 25.1% | [8] 30.6% | [9] 39.2% | [10] 54%

O=C(O)c1cn(C2CC2)c2cc(N3CCN(C(=O)N(c4ccccc4)c4nc(-c5ccccc5)cs4)CC3)c(F)cc2c1=O
active: [1] 6.28% | [2] 4.23% | [3] -9.1% | [6] 8.6% | [7] -61.3% | [8] -4% | [9] -23.6%
inactive: [4] 15.7% | [5] 12.6% | [10] 36.1%

COc1ccc(C2=Nc3c(N)nc(N)nc3NC(c3cccc(Nc4ccnc5cc(C(F)(F)F)ccc45)c3)C2)cc1 (stereo not given)
inactive: [1] 36.6% | [2] 30.4% | [3] 65.6% | [4] 73.1% | [5] 60.4% | [6] 48.4% | [7] 61.4% | [8] 88.9% | [9] 65.3% | [10] 91.5%

N#C/C(=C\c1c(-c2ccccc2)[nH]c2ccccc12)C(N)=O
inactive: [1] 56.4% | [2] 67.4% | [3] 32.5% | [4] 89.6% | [5] 79.6% | [6] 69.8% | [7] 64.7% | [8] 58.9% | [9] 76.2% | [10] 97.6%

C=C1C(=O)O[C@H]2[C@H]1CC/C(COC(=O)NCc1ccc(Cn3c(=O)sn(CCCCC)c3=O)cc1)=C\CC[C@@]1(C)O[C@@H]21
inactive: [1] 16.8% | [3] 74.4% | [4] 85.9% | [5] 52% | [6] 46.4% | [7] 91.6% | [8] 46.5% | [10] 47%
active: [2] -33.4% | [9] -11.6%

COc1ccc(Nc2ncc(Br)c(NCCCNC(=O)c3cccs3)n2)cc1
inactive: [1] 34.5% | [2] 51.6% | [3] 48.9% | [4] 56.8% | [5] 52.7% | [6] 42.1% | [7] 69.5% | [8] 45.7% | [9] 14.6% | [10] 68.4%

COc1ccc(-c2nn(-c3cccc(Cl)c3)cc2-c2cc(-c3ccc(Br)cc3)nc(N)n2)cc1
inactive: [1] 81.4% | [2] 86% | [3] 96.9% | [4] 95.2% | [5] 97.5% | [6] 80% | [7] 94.6% | [8] 85% | [9] 98.7% | [10] 103%

COc1cc2oc(-c3cccc(NC(=O)c4ccccc4)c3)cc(=O)c2c(OC)c1OC
inactive: [1] 65.2% | [2] 77.1% | [3] 77.4% | [4] 91.4% | [5] 83.7% | [6] 53.1% | [7] 63.2% | [8] 66.8% | [9] 61.7% | [10] 73.2%

CC(C)C1=NOC(=O)C1=Cc1cn(-c2ccccc2)nc1-c1ccc(F)cc1
active: [9] 6.17%
inactive: [1] 61.4% | [2] 28.8% | [3] 70.6% | [4] 81.7% | [5] 51.3% | [6] 38.5% | [7] 78.9% | [8] 75.5% | [10] 82.7%

COc1ccc(C(O)c2cc3c(N)c(C(=O)Nc4cccc(Br)c4)sc3nc2C)cc1 (stereo not given)
active: [1] 7.7% | [2] 8.32% | [7] -72.9%
inactive: [3] 24.4% | [4] 24.6% | [5] 15.7% | [6] 15.6% | [8] 13.5% | [9] 15.5% | [10] 50.7%

COc1ccc(-c2noc(C(=O)O)c2-c2cc(OC)c(OC)c(OC)c2)cc1
inactive: [1] 30.4% | [4] 31.6% | [5] 24.6% | [6] 26.3% | [7] 13% | [8] 24.2% | [9] 35.2% | [10] 65.3%
active: [2] 4.82% | [3] -3.43%

CCN(CC)CCn1c2ccc(OC)cc2c2sc3cc(OC)ccc3c(=O)c21
active: [1] 8.79% | [2] 0.172% | [9] -75%
inactive: [3] 85.9% | [4] 28.9% | [5] 20.5% | [6] 25.6% | [7] 57% | [8] 47.2% | [10] 29.7%

O=C1/C(=C/c2cn(-c3ccccc3)nc2-c2ccccc2)SC(=S)N1C1CCCCC1
inactive: [1] 109% | [2] 111% | [3] 99.2% | [4] 96.9% | [5] 107% | [6] 96.3% | [7] 100% | [8] 92.6% | [9] 91% | [10] 101%

COc1ccc(-c2cc(-c3cc(OC)c(OC)c(OC)c3)c(C#N)c(=O)n2CCCCC(=O)NO)cc1
active: [9] 9.19%
inactive: [1] 38.4% | [2] 77.9% | [3] 25.5% | [4] 77.5% | [5] 61.3% | [6] 61% | [7] 57.7% | [8] 60.7% | [10] 76.8%

CCOC(=O)c1c(NC(=O)c2cccc(C(F)(F)F)c2)sc2c(CN(C)C)c(O)ccc12
inactive: [1] 10.6% | [2] 13.5% | [3] 83% | [4] 88.4% | [5] 16.5% | [6] 60.3% | [7] 93.6% | [8] 102% | [9] 16.5% | [10] 17%

O=S(=O)(NCCCNc1nccc(-c2c(-c3ccc(F)c(O)c3)nc3sccn23)n1)c1ccccc1
active: [8] 5.45%
inactive: [1] 68.5% | [2] 51% | [3] 105% | [4] 104% | [5] 90.2% | [6] 61.5% | [7] 51.1% | [9] 18% | [10] 24.1%
